Results as given in PubChem BioAssay (NCI).
The panel holds about 83,000 compounds, 20% with a hit somewhere; the sample as a whole holds those more often.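 Note: values are percent growth. 100 is the growth of untreated cells, values between 100 and 0 indicate rising inhibition; between -100 and 0 indicates cell death.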 Active and inactive are the calls of the source. Rule for the calls: active = growth percent below 10; inactive = the rest.

tested on: RXF 393 renal; test: NCI-60 one-dose screen, 48 h (100 = growth as untreated, 0 = no growth, -100 = all killed); conditions: 10 µM unless noted

SMILES | growth
O=C(COc1cccc(/C=C2\Oc3ccccc3C2=O)c1)c1ccc([N+](=O)[O-])cc1 | 97.6% (inactive)
CC[C@]12C=CCN3CC[C@@]4(c5ccc(OC)cc5N(C)[C@H]4[C@@](O)(C(=O)OC)[C@@H]1OC(=O)CCC(=O)N[C@H](Cc1c[nH]c4ccccc14)C(=O)OC)[C@@H]32 | -60.6% [100 µM] (active)
C=C(C)[C@@H]1CC[C@]2(C(N)=O)CC[C@]3(C)[C@H](CC[C@@H]4[C@@]5(C)C/C(=C/c6cccnc6)[C@H](O)C(C)(C)[C@@H]5CC[C@]43C)[C@@H]12 | 13.4% [100 µM] (inactive)
CSc1nc2sc3cc(Cl)c(Cl)cc3n2c(=N)c1C#N | 149% (inactive)
COc1ccc(/C=C2\N=C(Nc3ccccc3)N(NC(=O)c3ccccn3)C2=O)cc1 | 95.8% (inactive)
O=C(NCCCNC(=O)OCc1ccc2cccc(O)c2n1)OCc1ccc2cccc(O)c2n1 | 0.757% (active)
COc1cc(C(=O)/C=C/c2c(-c3ccc(F)cc3)nc3sccn23)cc(OC)c1OC | -50.6% (active)
CCCCCCCCCCCCNC(=S)N/N=C/c1ccccc1O | 107% (inactive)
CCCc1cc2cc(-n3nc(C)c4c3CC(C)(C)CC4=O)cc(NC3CCSCC3)c2c(=O)[nH]1 | 33.7% (inactive)
COc1ccc(-c2cc(-c3ccc(OC)c(OC)c3)nc(SCCCCCC(=O)NO)n2)cc1 | 42.1% (inactive)
CCC(C)[C@H](NC(=O)NC(=O)NC(=O)CI)C(=O)OC (stereo partly drawn) | 85.3% (inactive)
CCN(CC)c1ccc(/C=C/c2ccc3cc(C)ccc3[n+]2CC)cc1 | 11.8% (inactive)
N/C(=N\c1nc2ccccc2[nH]1)NC(=O)Cc1cccc2ccccc12 | 92% (inactive)
CC1(C)CC[C@]2(C(N)=O)CC[C@]3(C)C(=CC[C@@H]4[C@@]5(C)C/C(=C/c6ccncc6)C(=O)C(C)(C)[C@@H]5CC[C@]43C)[C@@H]2C1 | -52.5% [100 µM] (active)
Cc1ccc(C2=C/C(=C/c3ccc(Br)cc3)C(=O)N2CCc2ccc(S(N)(=O)=O)cc2)cc1 | 90% (inactive)
Cc1ccc(NCCN2CCCCC2)c2c(=O)c3ccccc3sc12 | -29.5% (active)
CC1(C)CC(=O)c2c(ccc(C(=O)C[C@@H](N)CO)c2N)O1 | 16.6% (inactive)

SMILES | growth
CCCCC1COc2cccc3c2N1C=C/C3=C\C(=O)n1ccc2ccccc21 (stereo not drawn) | 87% (inactive)
CC(C)CSc1ncnc2nc[nH]c12 | 92.3% (inactive)
CC1(C)CC[C@]2(C(=O)O)CC[C@]3(C)C(=CC[C@@H]4[C@@]5(C)C/C(=C/c6cccnc6)[C@H](O)C(C)(C)[C@@H]5CC[C@]43C)[C@@H]2C1 | -37.4% [100 µM] (active)
COc1ccc(C=C2c3ccccc3-c3ccccc32)cc1 | 54.5% (inactive)
C#C[C@]1(O)CC[C@H]2[C@@H]3CC=C4c5nc(Nc6ccc(OC)cc6OC)sc5CC[C@]4(C)[C@H]3CC[C@@]21C | -60% (active)
CCOC(=O)c1nn(C2CCCCO2)c2ccc(NC(=O)CSc3nc4ccccc4c(=O)[nH]3)cc12 (stereo not drawn) | 71.8% (inactive)
O=c1[nH]cnc2c1ccn2C1OC(CO)C(O)C1O (stereo not drawn) | 43.1% (inactive)
CCOC(=O)C(=Cc1ccccc1[N+](=O)[O-])C(=O)OCC | 0.0546% (active)
Cc1cc(C)c(S(=O)(=O)/N=c2/n(-c3ccccc3)nc3n2CCN3C2=NCCN2)c(C)c1 | 54.9% (inactive)
COC(=O)c1cc2c(=O)[nH]cc3c2c(n1)CCC3 | 100% (inactive)
Cn1cc(-c2noc(C(=O)c3cn(C)c4ncccc34)n2)c2ccccc21 | 88.5% (inactive)
O=c1cc(-c2ccccc2)oc2cc(OCc3cn(Cc4ccc(F)cc4)nn3)cc(O)c12 | 9.11% [100 µM] (active)
Cc1ccc(Cn2c(O)c(N=NC(=O)c3ccc(S(N)(=O)=O)cc3)c3ccccc32)cc1 | 91.2% (inactive)
CC[C@]12C=CCN3CC[C@@]4(c5ccc(OC)cc5N(C)[C@H]4[C@@](O)(C(=O)OC)[C@@H]1OC(=O)CCC(=O)O[C@H]1CC[C@H]4[C@@H]5CCC6=CC(=O)CC[C@@H]6[C@H]5CC[C@]14C)[C@@H]32 | -27.5% [100 µM] (active)
CCC(Br)(CC)C(=O)c1ccc(OCC(=O)O)c(Cl)c1Cl | 88.8% (inactive)
Oc1c(CNCCNCc2cc(Cl)cc(Cc3ccccc3)c2O)cc(Cl)cc1Cc1ccccc1 | 17.6% (inactive)
